Reference: PubChem BioAssay AID1259415 (National Center for Advancing Translational Sciences (NCATS), 2018)
Where “and” joins values, the source holds several entries; their conditions need not be identical. Equal values may be shown once. About 18,000 (4.4%) of roughly 410,000 compounds were called active. Roughly 7% stayed inconclusive and do not appear here. The sample as a whole holds a higher share of actives than the screen did. Unmarked numbers belong to inactive results. Cut-off read from the data, not from the text of the source: active = activity change below about -60%; inconclusive = no clear call, values can overlap the other calls; inactive = above about -39%.

Assay: qHTS Assay for inhibitors of the human cytomegalovirus (HCMV)
Details: HFF cells, HCMV-luciferase reporter, 72 h; at 57.5 µM; stronger effect = lower value
Source text: NCGC Assay Overview: Infection with human cytomegalovirus (HCMV) continues to pose significant threats for pregnant women and immunocompromised hosts. HCMV causes serious morbidity and mortality in transplant recipients, and congenital HCMV is the leading infectious cause of mental retardation and deafness in children. In the 1990s, the annual costs associated with the disease burden of congenital CMV were estimated at around $2 billion. A HCMV vaccine is not available yet and HCMV therapies result in intolerable side effects and emergence of drug resistant viruses. […] Towards this goal we have developed and characterized a luciferase HCMV reporter that was initially used in 96 well plates and then optimized to 1536-well plates for utilization in screening of the MLSMR collection, the NGCG diversity collection and the NCGC Pharmaceutical Collection of approved and investigational drugs.
NCGC Assay Protocol Summary:
This is a cell-based assay for HCMV inhibition in HFFs cells. The screening used 2 compound doses and the HCMV-luciferase at MOI of 1 PFU/cell. Cells were treated and infected with HCMV. At 72 h post infection cell lysates were collected and luciferase activity was determined using the Glomax-Multi + Detection System (Promega, Madison, WI). Data were normalized to the controls for basal activity (buffer only) and known HCMV inhibitors Salinmoycin.
1536-well assay protocol for the assay:
(1) Add 3 ul CMV/HFF cell culture. 1000 cells/well in DMEM nirmal media.
(2) Incubate 16 hr at 37C.
(3) Add 23 nl control compound, 10uM of Salinomycin.
(4) Add 23 nl compounds in DMSO solution.
(5) Add 3 ul CMV suspension. Final 1 puf/ul, Virus stock 2000pfu/ul
(6) Incubate 72 hrs at 37C.
(7) Add 4 ul OneGlo Luc Reagent.
(8) Incubate 5 min at room temperature.
% is set by controls: 0 for no effect and ±100 for the full control effect.

First: Cc1cc(NC(=O)C2CCC(CNS(=O)(=O)c3ccc(Br)s3)CC2)ccc1Br (configuration not stated)
Second: CC(=O)N1c2ccc(S(=O)(=O)N3CCCC(C(=O)Nc4cccc(F)c4)C3)cc2CC1C (configuration not stated)
The activity change, negative = inhibition of the first is higher: -4.58% for the first, -31.3% for the second.

First: COc1cccc(N2CC(NS(=O)(=O)c3ccc(Cl)cc3)CC2=O)c1 (configuration not stated)
Second: COc1cccc(N2CCN(S(=O)(=O)c3ccc4c(c3)CCCN4C(C)=O)CC2)c1
The activity change, negative = inhibition of the first is lower: -10.8% for the first, -9.24% for the second.

Compared with `COc1ccc(NC(=O)CSc2nc3ncccc3[nH]2)c(OC)c1`, `O=C(CSc1nc(=O)n(Cc2cccnc2)c2c1CCC2)Nc1ccc(F)cc1F` is lower in activity change, negative = inhibition: 9.48% for the first, -15.2% for the second.

First: O=C(COC(=O)C1(c2ccc(F)cc2)CCCC1)N1CCNC1=O
Second: CN(C)S(=O)(=O)c1cccc(NC(=O)COC(=O)C2(c3ccccc3F)CCCC2)c1
The activity change, negative = inhibition of the first is higher: -24.2% for the first, -26.2% for the second.

Going from `CN(Cc1ccccc1)C(=O)CCS(=O)(=O)c1cc(Br)cc2c1N(C(=O)C1CC1)CC2` to `CC1Cc2cc(S(=O)(=O)CCC(=O)NCc3ccc(Cl)cc3)ccc2N1C(=O)C1CC1` (configuration not stated), the activity change, negative = inhibition rises from -14.4% to 4.59%.

Going from `COc1ccc(S(=O)(=O)c2c(Nc3cccc(Cl)c3)sc(C(=O)c3ccccc3)c2N)cc1` to `Cc1c(C)n(Cc2ccc(Cl)cc2)c2ccc(C(=O)NCCc3ccc(S(N)(=O)=O)cc3)cc12`, the activity change, negative = inhibition falls from 20.4% to 0%.

First: N#C/C(=C(\O)C(F)(F)F)c1nnc2n1CCCCC2
Second: N#C/C(=C(\O)CCl)c1nnc2n1CCCCC2
The activity change, negative = inhibition of the first is higher: -0.374% for the first, -20.4% for the second.

Going from `CNS(=O)(=O)c1ccc2c(c1)[nH]c(=S)n2C` to `CC(=O)N1c2ccc(S(=O)(=O)N3CCCC(C(=O)Nc4ccc(C)cc4C)C3)cc2CC1C` (configuration not stated), the activity change, negative = inhibition rises from -5.5% to 33.5%.

First: Cc1ccccc1OCc1ccc(-c2nc(C#N)c(N3CCCCC3)o2)o1
Second: COc1cc(C(=O)NNC(=O)c2ccc(S(=O)(=O)N3CCCCC3)cc2)cc(OC)c1OC
The activity change, negative = inhibition of the first is lower: -23.6% for the first, 41.5% for the second.

Compared with `Cc1ccc(N2CCN(C(=O)CCc3c(C)nc4c(c3C)c(=O)n(C)c(=O)n4C)CC2)c(C)c1`, `COc1ccc(-c2nn3c(=O)cc(CN4CCN(C(=O)c5ccc(OC)c(OC)c5)CC4)nc3s2)cc1` is higher in activity change, negative = inhibition: -5.59% for the first, -5.09% for the second.

Compared with `CC(=O)N1CCCc2cc(S(=O)(=O)N3CCC(C(=O)NC4CCCCC4)CC3)ccc21`, `CC(=O)N1c2ccc(S(=O)(=O)N3CCC(C(=O)NCc4ccc(F)cc4)CC3)cc2CC1C` (configuration not stated) is lower in activity change, negative = inhibition: 6.82% for the first, -39.5% for the second.

Compared with `Cc1noc(/C=C/N(C)C)c1S(=O)(=O)N1CCCC(C(=O)Nc2cccc(F)c2)C1` (configuration not stated), `O=C(Nc1cccc(S(=O)(=O)N2CCCC2)c1)c1cncc(Br)c1` is lower in activity change, negative = inhibition: 4.81% for the first, -5.81% for the second.

Going from `CCOc1ccc(OCC)c(NC(=O)c2c(C)nn(-c3ccccc3)c2-n2cccc2)c1` to `COc1ccc(C2N=C(N)N=C(N)N2c2ccccc2)cc1OC` (configuration not stated), the activity change, negative = inhibition rises from -28.6% to 14%.

Compared with `COc1ccc(CCNc2nc(-c3ccc(Cl)cc3)cc(C(F)(F)F)n2)cc1OC`, `O=C(Nc1ccc2c(c1)OCO2)c1cc(-c2cccc(Cl)c2)on1` is higher in activity change, negative = inhibition: -19.1% for the first, 11.5% for the second.

Going from `COc1cccc(CNC(=O)CCC(=O)N2CC3CCCN3c3ccccc32)c1` (configuration not stated) to `O=C(CCNC(=O)c1ccc(Br)cc1)Nc1cccc(S(=O)(=O)N2CCCCC2)c1`, the activity change, negative = inhibition falls from -5.74% to -23.8%.

First: O=C(CCc1nc(CN2CCN(S(=O)(=O)c3ccc(Cl)cc3)CC2)no1)N1CCCCC1
Second: O=C(NCCc1ccc(F)cc1)c1ccc(S(=O)(=O)N2CCCCC2)cc1
The activity change, negative = inhibition of the first is higher: 30.2% for the first, -3.57% for the second.

First: CC[C@]12c3[nH]c4ccc(OC)cc4c3CCN1C(=O)C(CC(=O)NCCN1CCOCC1)C[C@@H]2C(=O)N1CCN(C(=O)C2CC2)CC1 (some centres not stated)
Second: CN1CCN(S(=O)(=O)c2cccc(C(=O)Nc3cccc(S(N)(=O)=O)c3)c2)CC1
The activity change, negative = inhibition of the first is higher: 3.72% for the first, -17.3% for the second.

With `CCSc1ccccc1C(=O)Nc1ccc2c(c1)OCO2` the activity change, negative = inhibition was 8.91%.

For `CC(=O)Nc1ccc(S(=O)(=O)NCC2CCC(C(=O)NCCc3ccccc3)CC2)cc1` (configuration not stated), the activity change, negative = inhibition was 0% and -12.6%.
With `COc1ccc(NC(=O)C2CCC(CNS(=O)(=O)c3csc(C(N)=O)c3)CC2)cc1OC` (configuration not stated) the activity change, negative = inhibition was -65.3% (active).
In the case of `NS(=O)(=O)c1ccc(NC(=O)COC(=O)C2(c3ccc(F)cc3)CCCC2)cc1`, the activity change, negative = inhibition is reported as -61.5% (active).
With `O=S(=O)([N-]c1nc2ccccc2nc1-[n+]1ccc(Cc2ccccc2)cc1)c1ccc(Br)s1` the activity change, negative = inhibition was -110% (active).
In the case of `N#C/C(=C/c1cccc([N+](=O)[O-])c1)c1nnc2n1CCCCC2`, the activity change, negative = inhibition is reported as -95.5% (active).
In the case of `CC(=O)N1c2ccc(S(=O)(=O)N3CCCC(C(=O)Nc4cccc(Cl)c4)C3)cc2CC1C` (configuration not stated), the activity change, negative = inhibition is reported as -62.5% (active).
For `CC(=O)N1c2ccc(S(=O)(=O)N3CCCC(C(=O)NCc4ccc(Cl)cc4)C3)cc2CC1C` (configuration not stated), the activity change, negative = inhibition was -75.8% (active).
For `CC(=O)N1CCCc2cc(S(=O)(=O)N3CCCC(C(=O)N4CCN(c5cccc(Cl)c5)CC4)C3)ccc21` (configuration not stated), the activity change, negative = inhibition was -72.9% (active) and -95.8% (active).
In the case of `Cn1c(=O)n(C)c2cc(C(=O)Nc3ccc4c(c3)OCO4)ccc21`, the activity change, negative = inhibition is reported as -96.3% (active).
For `NS(=O)(=O)c1ccc(CCNC(=O)c2ccc(Cl)c(S(=O)(=O)N3CCCCCC3)c2)cc1`, the activity change, negative = inhibition was -69.2% (active).
In the case of `O=C(Nc1cccc(S(=O)(=O)N2CCCCC2)c1)c1ccc2c(c1)OCO2`, the activity change, negative = inhibition is reported as -69% (active).
In the case of `CCN(CC)S(=O)(=O)c1cccc(NC(=O)c2ccc(S(=O)(=O)N3CCCC3)cc2)c1`, the activity change, negative = inhibition is reported as -65.5% (active).
